PME-1 primary: PME-1 inhibitors via competitive probe labeling, primary screen, biochemical, fluorescence polarization, FP-Rh probe, HTS; recombinant PME-1; inhibition, % at 5.9 µM; 320,000 tested, 0.53% active; AID 2130, 2009;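 active = inhibition above the campaign mean of all compounds plus 3 SD, cut at about 26% in these data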;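 note: competitive labeling of PME-1 active site by serine hydrolase directed probe; 0% = PME-1 with DMSO and 100% = wells lacking PME-1 enzyme; inhibitors block probe labeling so polarization falls and inhibition rises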
Target sequence (Q9Y570 whole entry, looked up): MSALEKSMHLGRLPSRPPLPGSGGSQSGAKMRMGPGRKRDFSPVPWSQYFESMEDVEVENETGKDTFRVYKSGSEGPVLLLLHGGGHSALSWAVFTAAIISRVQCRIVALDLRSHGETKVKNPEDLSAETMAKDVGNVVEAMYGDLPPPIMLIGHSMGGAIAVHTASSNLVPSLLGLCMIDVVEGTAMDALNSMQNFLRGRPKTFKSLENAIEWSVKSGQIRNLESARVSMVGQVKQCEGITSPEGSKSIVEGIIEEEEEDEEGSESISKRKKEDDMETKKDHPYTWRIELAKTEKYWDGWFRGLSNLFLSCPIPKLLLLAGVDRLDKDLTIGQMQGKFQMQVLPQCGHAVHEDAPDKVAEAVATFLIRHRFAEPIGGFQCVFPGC
LYPLA2 inh: LYPLA2 inhibitors, primary screen, counter-screen for PME1 inhibitor project, biochemical, fluorescence polarization, FP-Rh probe ABPP; Acyl-protein thioesterase 2 (Homo sapiens), O95372; recombinant LYPLA2; inhibition, % at 5.9 µM; 320,000 tested, 0.38% active; AID 2177, 2009;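 active = inhibition above the screen-wide mean plus 3 SD, limit set per campaign, cut at about 26% in these data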;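 note: 0% = LYPLA2 with DMSO and 100% = wells lacking LYPLA2 enzyme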
PREPL inh: PREPL enzyme inhibitors, primary screen, biochemical, fluorescence polarization | Prolyl endopeptidase-like (Homo sapiens), Q4J6C6 | recombinant PREPL, fluorescence polarization activity-based probe | inhibition, % at 5.96 µM | 320,000 tested, 0.68% active | AID 2751, 2010;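 note: 0% = enzyme with DMSO and 100% = wells lacking enzyme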
LYPLA1 inh: LYPLA1 inhibitors, primary screen, counter-screen for PME1 inhibitor project, biochemical, fluorescence polarization, FP-Rh probe ABPP; AID 2174, 2009; inhibition, % at 5.9 µM; recombinant LYPLA1; Acyl-protein thioesterase 1 (Homo sapiens), O75608; 320,000 tested, 0.16% active;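 active = inhibition above the mean of all tested compounds plus 3 SD, set per campaign, cut at about 14% in these data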;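 note: inhibitors block serine hydrolase probe labeling of LYPLA1 so polarization falls; 0% = enzyme with DMSO and 100% = wells lacking LYPLA1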
Target sequence (O75608 whole entry, looked up): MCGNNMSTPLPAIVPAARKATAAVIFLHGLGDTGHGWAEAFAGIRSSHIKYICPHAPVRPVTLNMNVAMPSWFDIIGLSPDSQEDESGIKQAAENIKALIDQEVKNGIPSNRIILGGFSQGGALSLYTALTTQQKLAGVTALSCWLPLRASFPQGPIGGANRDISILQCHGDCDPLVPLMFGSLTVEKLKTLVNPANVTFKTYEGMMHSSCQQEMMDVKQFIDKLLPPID
Fam108B inh: mouse Fam108B serine hydrolase inhibitors, primary screen, counter-screen for RBBP9 inhibitor project, biochemical, fluorescence polarization; recombinant Fam108B, FP-Rh probe fluorescence polarization; inhibition, % at 9.51 µM; 300,000 tested, 0.33% active; AID 1947, 2009;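 active = inhibition above the screen mean inhibition plus 3 SD, computed separately per campaign, cut at about 18% in these data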;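 note: inhibitors lower polarization as less probe binds the enzyme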
PREPL confirm: human PREPL enzyme inhibitors, confirmation, biochemical, fluorescence polarization. shares compounds with PREPL inh. recombinant PREPL, fluorescence polarization activity probe. inhibition, % at 5.96 µM. 2,000 tested, 67% active. AID 2803, 2010;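 note: 0% = protein with DMSO and 100% = wells lacking protein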
An asterisk follows results filed as active. This is a sample that favours compounds with a hit; in the whole collection about 1.3% have one here. Cut-off read from the data, not from the text of the source, unless noted: active = inhibition above about 43%; inactive = the rest.

Results for COCCCNC1=C(Cl)C(=O)c2ccccc2C1=O ?
PME-1 primary: 3; LYPLA2 inh: -2; PREPL inh: 5; LYPLA1 inh: 0; Fam108B inh: 2

How did COc1ccc(C2=CCN3CCCCC3C2)c(-c2ccc(OC)c(OC)c2)c1 (configuration not stated) do in these assays?
PREPL inh: 47*; PREPL confirm: 43

Results for CC(=O)Nc1cc(OC(=O)c2ccco2)cc(OC(=O)c2ccco2)c1 ?
PME-1 primary: 0; LYPLA2 inh: 0; PREPL inh: 50*; LYPLA1 inh: -3; Fam108B inh: -3; PREPL confirm: 37

How did COc1ccc(Cl)cc1S(=O)(=O)N1CCCC(C(=O)NCc2ccccn2)C1 (configuration not stated) do in these assays?
PME-1 primary: 0; LYPLA2 inh: -1; PREPL inh: 5; LYPLA1 inh: -2; Fam108B inh: 1

Results for COC(=O)CCCC1=CC2=CC(=O)C(C)(OC(=O)c3cccs3)C(=O)C2=CN1CCc1c[nH]c2ccccc12 (configuration not stated) ?
PME-1 primary: 16; LYPLA2 inh: 1; PREPL inh: 45*; LYPLA1 inh: -2; Fam108B inh: -1; PREPL confirm: 22

Results for CCOC(=O)c1sc(NCc2ccco2)c(-c2nc3ccccc3s2)c1N ?
PME-1 primary: 9; LYPLA2 inh: 4; PREPL inh: 45*; LYPLA1 inh: 4; Fam108B inh: 7; PREPL confirm: 46*

Results for N#Cc1ccccc1S(=O)(=O)N1CCN(C(=O)C2CC(=O)N(c3ccc4c(c3)OCCO4)C2)CC1 (configuration not stated) ?
PREPL inh: 9

Results for O=C(c1cc([N+](=O)[O-])ccc1Cl)N1CCN(c2ccc([N+](=O)[O-])cc2)CC1 ?
PME-1 primary: 4; LYPLA2 inh: 12; PREPL inh: 65*; LYPLA1 inh: 2; Fam108B inh: 3; PREPL confirm: 58*

Results for O=[N+]([O-])c1ccc(N2CCN(c3cccc(Cl)c3)CC2)cn1 ?
PME-1 primary: 5; LYPLA2 inh: -3; PREPL inh: 47*; LYPLA1 inh: -2; Fam108B inh: 1; PREPL confirm: 38

Results for O=C(Nc1cc(Cl)ccc1N1CCCC1)C1=COCCO1 ?
PME-1 primary: -2; LYPLA2 inh: 6; PREPL inh: 45*; LYPLA1 inh: -2; PREPL confirm: 32

How did CCN1CCc2nc3sc(C(=O)N4CCc5ccccc5C4)c(N)c3cc2C1 do in these assays?
PME-1 primary: 7; LYPLA2 inh: 7; PREPL inh: 65*; LYPLA1 inh: 0; Fam108B inh: -1; PREPL confirm: 48*

How did CS(=O)(=O)c1ccc(NC(=O)CCCc2nc3ccccc3c(=O)[nH]2)cc1 do in these assays?
PME-1 primary: -8; LYPLA2 inh: 3; PREPL inh: 0; LYPLA1 inh: 3; Fam108B inh: 0

Results for O=C1NC(=O)/C(=C/c2ccc(-c3cc(C(=O)O)ccc3Cl)o2)S1 ?
PME-1 primary: -10; LYPLA2 inh: 0; PREPL inh: 3; LYPLA1 inh: 3; Fam108B inh: 3

What do the screens show for `COc1ccccc1-c1nnc2sc(-c3ccc(N(C)C)cc3)nn12`?
PME-1 primary: 13; LYPLA2 inh: 4; PREPL inh: 52*; LYPLA1 inh: 3; Fam108B inh: 6; PREPL confirm: 48*

Results for CCN(C(=O)CCN1C(=O)S/C(=C\c2ccccc2)C1=O)C1CCS(=O)(=O)C1 (configuration not stated) ?
PME-1 primary: 2; LYPLA2 inh: -5; PREPL inh: 45*; LYPLA1 inh: -2; Fam108B inh: 2; PREPL confirm: 37

What do the screens show for `CC(C)(C)[C@H]1COC(=O)[C@@H](Cc2ccc(F)cc2)CC/C=C/C[C@@H](CC(=O)N[C@H](CO)Cc2ccccc2)C(=O)N1`?
PREPL inh: 47*; PREPL confirm: 41

What do the screens show for `Cc1cccc(C(=O)O/N=C(/c2ccccc2)c2ccncc2)c1`?
PME-1 primary: 5; LYPLA2 inh: 2; PREPL inh: -6; LYPLA1 inh: 3; Fam108B inh: 5

What do the screens show for `CCCc1ccc(C(=O)NNc2ccccc2F)cc1`?
PME-1 primary: 0; LYPLA2 inh: 6; PREPL inh: -2; LYPLA1 inh: 2; Fam108B inh: 5

What do the screens show for `CCN(CC(=O)NCc1cccs1)C(=O)c1ccc(S(=O)(=O)Nc2ccccc2C)cc1`?
PME-1 primary: 0; LYPLA2 inh: 1; PREPL inh: -1; LYPLA1 inh: 1; Fam108B inh: 0

Results for Nc1c(C(=O)NCc2ccc3c(c2)OCO3)c2nc3ccccc3nc2n1CCCN1CCOCC1 ?
PME-1 primary: 6; LYPLA2 inh: 1; PREPL inh: 52*; LYPLA1 inh: -7; Fam108B inh: 6; PREPL confirm: 54*

How did Cc1[nH]c2ccc(C(=O)NCCN3CCCCCC3)cc2c1C do in these assays?
PME-1 primary: 0; LYPLA2 inh: -5; PREPL inh: 61*; LYPLA1 inh: -1; Fam108B inh: 3; PREPL confirm: 32

How did CCOC(=O)C1=C(C)NC(C)=C(C(=O)OCC)C1C(=O)OCC(=O)NCc1ccccc1OC do in these assays?
PREPL inh: 9

What do the screens show for `O=C(c1ccc2c(c1)OCO2)N1CCN(c2ccccc2)CC1`?
PME-1 primary: 1; LYPLA2 inh: 8; PREPL inh: 15; LYPLA1 inh: 0; Fam108B inh: 1

What do the screens show for `Cc1c(CN(C)C)c2c(n1Cc1ccccc1)C(=O)c1ccc(Br)cc1-2`?
PME-1 primary: 8; LYPLA2 inh: 4; PREPL inh: 54*; LYPLA1 inh: 2; Fam108B inh: 4; PREPL confirm: 50*

How did Cc1ccc(OCC(=O)Nc2ccc(N3CCN(C(=O)c4ccco4)CC3)cc2)cc1 do in these assays?
PME-1 primary: -4; LYPLA2 inh: 6; PREPL inh: 52*; LYPLA1 inh: 0; Fam108B inh: 1; PREPL confirm: 43*

Results for OCC1OC(Oc2cccc3ccccc23)C(O)C(O)C1O (configuration not stated) ?
PME-1 primary: -1; LYPLA2 inh: -2; PREPL inh: -6; LYPLA1 inh: -2; Fam108B inh: 2

What do the screens show for `O=C(N/N=C/c1ccc(N2CCOCC2)cc1)c1ccccc1OCCOc1ccccc1`?
PME-1 primary: 1; LYPLA2 inh: -9; PREPL inh: 18; LYPLA1 inh: -5; Fam108B inh: 7
